Assay results published in the supplement of paper PMC8975748.
Counter-ions that a name gives are not always drawn.

What follows are compounds tested on Saccharomyces cerevisiae BY4741 SeMeCo community (assay: z-score of subpopulation abundance vs DMSO median, subpopulation auxotrophic for HU; higher = larger share of this subpopulation than in DMSO controls). Settings: 10 µM; 24 h; SM minimal medium; subpopulation (auxotrophy): HU.
Protocol: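 Fluorescent four-plasmid SeMeCo (self-establishing metabolically cooperating S. cerevisiae BY4741 community; plasmids pH-mRuby2, pL-mWasabi, pU-eCFP, pM-TagRFP657) was grown 24 h in minimal SM medium with each Selleck FDA-approved drug at 10 µM in 384-well plates. Cells were fixed and imaged by high-content confocal microscopy. For each auxotrophic subpopulation (and the prototroph), a z-score gives the deviation from the DMSO vehicle-control population median.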

In order of rising “z-score of subpopulation abundance” value:
1. CN1[C@@H]2C[C@@H](OC(=O)[C@H](CO)c3ccccc3)C[C@H]1[C@@H]1O[C@@H]12 [Scopolamine HBr]  -1.37
2. Oc1cccc2cccnc12 [8-Hydroxyquinoline]  -1.16
3. CN1c2ccccc2C(NCCCCCCC(=O)O)c2ccc(Cl)cc2S1(=O)=O (centres undefined) [Tianeptine sodium]  -1.1
4. Cc1cc(O)ccc1Cl [Chlorocresol]  -1.07
5. CC(NC(C)(C)C)C(=O)c1cccc(Cl)c1 (centres undefined) [Amfebutamone (Bupropion) HCl]  -0.9
6. CCN(C)C(=O)Oc1cccc([C@H](C)N(C)C)c1 [Rivastigmine Tartrate]  -0.86
7. CC[C@@]1(O)C(=O)OCc2c1cc1n(c2=O)Cc2cc3ccccc3nc2-1 [Camptothecin]  -0.74
8. COc1ccc(C=O)cc1 [p-Anisaldehyde]  -0.72
9. C[C@@H]1O[C@@H](O[C@H]2C[C@@H](O)[C@]3(CO)[C@H]4[C@H](O)C[C@]5(C)[C@@H](C6=CC(=O)OC6)CC[C@]5(O)[C@@H]4CC[C@]3(O)C2)[C@H](O)[C@H](O)[C@H]1O [Ouabain]  -0.71
10. C#C[C@]1(O)C=C[C@H]2[C@@H]3CCC4=CC(=O)CC[C@@H]4[C@H]3CC[C@@]21CC [Gestodene]  -0.67
11. COc1ccc2c(c1)[C@]13CCCC[C@@H]1[C@H](C2)N(C)CC3 [Dextromethorphan hydrobromide hydrate]  -0.61
12. CC(=O)O[C@H]1C[C@@H]2CC[C@@H]3[C@H](CC[C@@]4(C)[C@H]3C[C@H]([N+]3(C)CCCCC3)[C@@H]4OC(C)=O)[C@@]2(C)C[C@@H]1[N+]1(C)CCCCC1 [Pancuronium dibromide]  -0.53
13. CN[C@@H]1[C@@H](O)[C@@H](O[C@@H]2[C@@H](O)[C@H](O[C@H]3O[C@H](CN)CC[C@H]3N)[C@@H](N)C[C@H]2N)OC[C@]1(C)O.CN[C@@H]1[C@@H](O)[C@@H](O[C@@H]2[C@@H](O)[C@H](O[C@H]3O[C@H]([C@@H](C)N)CC[C@H]3N)[C@@H](N)C[C@H]2N)OC[C@]1(C)O.CN[C@@H]1[C@@H](O)[C@@H](O[C@@H]2[C@@H](O)[C@H](O[C@H]3O[C@H]([C@@H](C)NC)CC[C@H]3N)[C@@H](N)C[C@H]2N)OC[C@]1(C)O [Gentamicin Sulfate]  -0.53
14. CN1[C@@H]2C[C@@H](OC(=O)[C@H](CO)c3ccccc3)C[C@H]1[C@@H]1O[C@@H]12 [Scopolamine HBr trihydrate]  -0.46
15. CN(C)[C@@H]1C(=O)C(C(N)=O)=C(O)[C@@]2(O)C(=O)C3=C(O)c4c(O)ccc(Cl)c4[C@@](C)(O)[C@H]3C[C@@H]12 [Chlortetracycline HCl]  -0.42
16. CCC1=C[C@H]2CN3CCc4c([nH]c5ccccc45)[C@](C(=O)OC)(C2)[C@H]13 [Catharanthine]  -0.39
17. N#Cc1nn(-c2c(Cl)cc(C(F)(F)F)cc2Cl)c(N)c1[S+]([O-])C(F)(F)F (centres undefined) [Fipronil]  -0.37
18. CN1[C@@H]2CC[C@H]1C[C@@H](OC(=O)[C@H](CO)c1ccccc1)C2 [Hyoscyamine]  -0.35
19. C[C@H]1O[C@H](O[C@H]2[C@H](O)[C@@H](O)[C@@H](O)[C@H](O)[C@@H]2O)[C@@H](N)C[C@@H]1NC(=N)C(=O)O [Kasugamycin hydrochloride]  -0.33
20. CC[C@H]1[C@@H]2C[C@H]3[C@@H]4N(C)c5ccccc5[C@]45C[C@@H]([C@@H]2[C@H]5O)N3[C@@H]1O [Ajmaline]  -0.28
21. COc1ccc(C(CN(C)C)C2(O)CCCCC2)cc1 (centres undefined) [Venlafaxine HCl]  -0.07
22. COC(=O)C1=CCCN(C)C1 [Arecoline HBr]  0.06
23. CCN1CC2(OC(=O)c3ccccc3NC(C)=O)CCC(OC)C34C1C(CC23)C1(O)CC(OC)C2CC4C1(O)C2OC (centres undefined) [Lappaconitine]  0.26
24. NCC(O)c1ccc(O)cc1 (racemic) [(+,-)-Octopamine HCl]  0.29
25. CC[C@H]1CN2CC[C@]3(C(=O)Nc4ccccc43)[C@@H]2C[C@@H]1/C(=C\OC)C(=O)OC [Rhynchophylline]  0.35
26. C=CCN1C[C@H](C(=O)N(CCCN(C)C)C(=O)NCC)C[C@@H]2c3cccc4[nH]cc(c34)C[C@H]21 [Cabergoline]  0.39
27. O=[N+]([O-])C(Br)(CO)CO [Bronopol]  0.4
28. N[C@@H]1C[C@H]1c1ccccc1 [Tranylcypromine (2-PCPA) HCl]  0.44
29. NC(=O)CN1CCCC1=O [Piracetam]  0.46
30. CN(C)C(=O)Oc1ccc[n+](C)c1 [Pyridostigmine Bromide]  0.63
31. CN(C)[C@@H]1C(=O)C(C(N)=O)=C(O)[C@@]2(O)C(=O)C3=C(O)c4c(O)cccc4[C@@](C)(O)[C@H]3[C@H](O)[C@@H]12 [Oxytetracycline (Terramycin)]  0.99
32. C=CN1CCCC1=O.II [Povidone iodine]  1.56
33. C[CH2][Hg][S]c1ccccc1C(=O)[O-].[Na+] [Thimerosal]  6.59
34. CCCCCCCCCCCCCCCC[n+]1ccccc1 [Cetylpyridinium Chloride]  16.1
